Molecules are shown by their SMILES. Where “and” joins values, the source holds several entries; their conditions need not be identical. Equal entries are not always repeated. Calls of active or inactive are those of the source. Unless noted, the call rests on the fitted dose curve; in most records, active means well fitted curve in the direction sought with a large enough effect in the repeat runs; inconclusive means weak or mixed curves; inactive means no such curve, though single readings can be large; an effect the other way counts as inactive or inconclusive.

Assay [1] is described as follows: qHTS assay for small molecule activators of the heat shock response signaling pathway (AID 743210; active means well fitted activation curve with a large enough effect in the signal ratio in the repeat runs, with a control signal flat, not every such curve was filed as active; inconclusive means weak or mixed curves; the % refers to the signal ratio; further: potency means the concentration at half of the fitted maximal effect;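 on activation: HeLa cells with beta-lactamase reporter driven by heat shock elements; series mostly up to about 63 µM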). In outline: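 Activation of heat shock element-controlled beta-lactamase expression is measured in HeLa cells by LiveBLAzer FRET fluorescence, with compound exposure lasting 5 h at 37 C and substrate loading 2.5 h at room temperature.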
In general terms: qHTS replaces the single test concentration by a dilution series.

In assay [2] the target is Nuclear receptor ROR-gamma (Homo sapiens) (UniProt P51449). Briefly: qHTS assay to identify small molecule antagonists of the retinoid-related orphan receptor gamma (ROR-gamma) signaling pathway (AID 1159521; further: nearly all actives have a fitted effect of over 50% in size; further: potency means the concentration at half of the fitted maximal effect). In outline:
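CHO cells expressing RORγ under a TET-on promoter, luciferase under RORE control. Dox 1 uM final, 16 h; compounds added 2 h prior. Luminescence decrease measured.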

Assay [3] is described as follows: qHTS assay for small molecules that induce genotoxicity in human embryonic kidney cells expressing luciferase-tagged ATAD5 (AID 651632). Further: nearly all actives have a fitted effect of over 15% in size. Summed up:
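A rise in luciferase signal from ATAD5-tagged HEK293T cells marks genetic stress. Cells were exposed to compounds for 16 hr at 37C, 5% CO2, then luciferase was quantified after a 30 min room-temperature incubation with Amplite.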

Assay [4] can be described thus: qHTS assay for small molecules that induce genotoxicity in human embryonic kidney cells expressing luciferase-tagged ATAD5 - cell viability (AID 651634; calls by dose curve; further: nearly all actives have a fitted effect of over 25% in size; further: potency means the concentration at half of the fitted maximal effect). Summed up:
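Cytotoxicity counter-readout: after 15.5 hr compound treatment at 37C, live-cell protease activity in ATAD5-luciferase HEK293T cells measured by CellTiter-Fluor fluorescence, 30 min development at 37C.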

The nature of assay [5]: qHTS assay to test for compound auto fluorescence at 590 nm (red) in HEK293 cells (AID 720679). Summed up:
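Each well held 2,000 HEK293 cells in medium containing 10% dialyzed FBS. Following 4-5 hr attachment at 37C, 23 nL test compound or DMSO was added; plates sat overnight, and red fluorescence (540/590nm) was recorded.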

Assay [6] concerns the target Glucocorticoid receptor (Homo sapiens) (UniProt P04150). Briefly: qHTS assay to identify small molecule antagonists of the glucocorticoid receptor (GR) signaling pathway (AID 720692; active means well fitted inhibition curve with a large enough effect in the signal ratio in the repeat runs, not every such curve was filed as active; inconclusive means weak or mixed curves, or effect the other way; inactive means no such curve, though single readings can be large or run the other way; the % refers to the signal ratio; further: potency means the concentration at half of the fitted maximal effect). In outline:
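Inhibition of dexamethasone-driven (5 nM final) beta-lactamase expression was measured in GRE-reporter HeLa cells over 18 h at 37C. Fluorescence was read after 2 h with the B/G FRET substrate at room temperature.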

Assay [7] can be described thus: qHTS assay to identify small molecule antagonists of the thyroid receptor (TR) signaling pathway - cell viability counter screen (AID 743064). Further: potency means the concentration at half of the fitted maximal effect; nearly all actives have a fitted effect of over 50% in size. Summed up: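 Compounds were tested on GH3.TRE-Luc cells in the presence of T3 at 1 nM final. Following 23.5 h at 37 °C, cell viability was quantified by CellTiter-Fluor.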
For assay [8], the target named is Estrogen receptor (Homo sapiens) (UniProt P03372). Briefly: qHTS assay to identify small molecule agonists of the estrogen receptor alpha (ER-alpha) signaling pathway (AID 743075; calls by dose curve; further: potency means the concentration at half of the fitted maximal effect).
Chain of Estrogen receptor (Homo sapiens) (P03372 whole entry, looked up): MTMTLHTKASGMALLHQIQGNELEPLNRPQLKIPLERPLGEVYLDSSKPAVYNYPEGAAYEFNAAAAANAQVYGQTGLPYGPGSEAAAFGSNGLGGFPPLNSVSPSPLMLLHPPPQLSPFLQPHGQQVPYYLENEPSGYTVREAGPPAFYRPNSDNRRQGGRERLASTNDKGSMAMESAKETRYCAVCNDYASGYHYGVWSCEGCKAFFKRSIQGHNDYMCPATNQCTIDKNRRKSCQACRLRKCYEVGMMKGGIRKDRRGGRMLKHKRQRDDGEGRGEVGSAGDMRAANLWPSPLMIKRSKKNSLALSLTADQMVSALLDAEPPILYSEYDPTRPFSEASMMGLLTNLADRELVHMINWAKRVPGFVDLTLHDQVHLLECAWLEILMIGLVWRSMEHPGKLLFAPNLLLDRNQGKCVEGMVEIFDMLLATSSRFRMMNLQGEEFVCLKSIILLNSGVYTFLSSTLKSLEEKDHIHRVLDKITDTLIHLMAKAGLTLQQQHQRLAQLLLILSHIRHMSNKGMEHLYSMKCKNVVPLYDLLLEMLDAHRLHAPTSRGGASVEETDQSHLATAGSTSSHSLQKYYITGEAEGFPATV
A short description of assay [9]: qHTS assay to identify small molecule antagonists of the estrogen receptor alpha (ER-alpha) signaling pathway using the BG1 cell line - cell viability counter screen (AID 743081).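 Further: compound given together with 17beta-estradiol as the ER stimulus; series mostly up to about 70 µM; nearly all actives have a fitted effect of over 45% in size.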
The nature of assay [10]: qHTS assay to identify small molecule that activate the aryl hydrocarbon receptor (AhR) signaling pathway - cell viability counter screen (AID 743086). Further: nearly all actives have a fitted effect of over 45% in size. Further: potency means the concentration at half of the fitted maximal effect. In outline:
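HepG2-AhR-luc (HG2L7.5c1) cells, 4000/well, were preincubated 5 h at 37C, exposed to compound in qHTS format for 24 hr at 37C, then given CellTiter-Fluor for 30 min; viability was read as fluorescence in the reporter wells.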

Assay [11] in a line: qHTS assay to test for compound auto fluorescence at 460 nm (blue) in HepG2 cells (AID 720687). Summed up:
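Cells (2,000/well in MEM with 10% FBS) attached overnight at 37 C, then were exposed to compound or DMSO for 1 hr at 37 C, 5% CO2. Fluorescence read at Ex/Em 405/460 nm, expressed as triamterene-equivalent signal.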

The nature of assay [12]: qHTS assay for identifying genotoxic compounds that show differential cytotoxicity against isogenic chicken DT40 cell lines with known DNA damage response pathways - wild type cell line (AID 743012). Further: nearly all actives have a fitted effect of over 60% in size. Further: potency means the concentration at half of the fitted maximal effect. In outline: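 Viability by ATP luminescence (CellTiter-Glo, 30 min RT) after 40 h compound treatment at 37 C/5% CO2, using 300 parental DNA repair-proficient DT40 cells per well.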

Assay [13] can be described thus: qHTS assay to identify aromatase inhibitors - cell viability counter screen (AID 743084).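 Further: cells stimulated with testosterone during compound exposure; nearly all actives have a fitted effect of over 55% in size.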 Further: potency means the concentration at half of the fitted maximal effect.
The target in assay [14] is Androgen receptor (Homo sapiens) (UniProt P10275). In words: qHTS assay to identify small molecule antagonists of the androgen receptor (AR) signaling pathway using the MDA cell line in the presence of 0.5 nM R1881 (AID 1259243). Further: potency means the concentration at half of the fitted maximal effect; nearly all actives have a fitted effect of over 50% in size. In outline: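 Luminescent reporter readout (ONE-Glo, 30 min, room temperature) after 16 hr co-treatment of MDA-kb2 cells with test compounds and 0.5 nM R1881 final, at 37C without CO2. The MMTV-driven luciferase responds to both AR and GR.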
Chain of Androgen receptor (Homo sapiens) (P10275 whole entry, looked up): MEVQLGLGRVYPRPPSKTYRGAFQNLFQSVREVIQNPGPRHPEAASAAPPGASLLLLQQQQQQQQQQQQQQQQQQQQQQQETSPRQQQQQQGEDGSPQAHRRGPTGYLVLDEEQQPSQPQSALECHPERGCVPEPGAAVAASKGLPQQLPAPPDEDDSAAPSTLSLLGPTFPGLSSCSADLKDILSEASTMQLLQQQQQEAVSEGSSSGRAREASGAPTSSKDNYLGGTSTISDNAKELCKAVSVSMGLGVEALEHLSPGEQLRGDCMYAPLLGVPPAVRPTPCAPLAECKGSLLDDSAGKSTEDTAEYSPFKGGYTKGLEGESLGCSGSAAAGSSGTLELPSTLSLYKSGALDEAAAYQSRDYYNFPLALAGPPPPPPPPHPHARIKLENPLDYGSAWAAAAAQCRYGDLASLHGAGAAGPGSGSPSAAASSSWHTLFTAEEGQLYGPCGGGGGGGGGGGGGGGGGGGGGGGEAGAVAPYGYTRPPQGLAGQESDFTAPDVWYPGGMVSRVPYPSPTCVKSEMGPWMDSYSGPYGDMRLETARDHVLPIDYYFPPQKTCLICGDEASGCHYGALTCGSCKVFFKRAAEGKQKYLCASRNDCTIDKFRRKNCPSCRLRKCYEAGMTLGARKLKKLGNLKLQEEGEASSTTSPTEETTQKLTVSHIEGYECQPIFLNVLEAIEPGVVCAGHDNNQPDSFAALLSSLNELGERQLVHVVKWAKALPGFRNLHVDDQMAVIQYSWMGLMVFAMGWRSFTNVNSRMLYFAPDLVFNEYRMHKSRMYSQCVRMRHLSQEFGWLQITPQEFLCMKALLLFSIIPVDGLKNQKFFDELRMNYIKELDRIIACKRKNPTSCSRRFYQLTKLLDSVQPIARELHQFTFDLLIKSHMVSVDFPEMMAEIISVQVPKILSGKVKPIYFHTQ

Assay [15] has as its target Estrogen receptor beta (Homo sapiens) (UniProt Q92731). Briefly: qHTS assay to identify small molecule antagonists of the estrogen receptor beta (ER-beta) signaling pathway (AID 1259378; active means well fitted inhibition curve with a large enough effect in the signal ratio in the repeat runs, not every such curve was filed as active; inconclusive means weak or mixed curves, or effect the other way; inactive means no such curve, though single readings can be large or run the other way; the % refers to the signal ratio; further: potency means the concentration at half of the fitted maximal effect). Summed up:
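ER-beta-UAS-bla HEK293T (GripTite) cells in 2% charcoal-stripped FBS medium were preincubated 6 hr at 37C, dosed with compound, then stimulated with 1 nM E2 (final) for 16 hr; beta-lactamase reporter read by B/G FRET fluorescence after 2 hr substrate loading.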

Assay [16] is described as follows: qHTS assay to identify small molecule antagonists of the androgen receptor (AR) signaling pathway - cell viability counter screen (AID 743033; further: nearly all actives have a fitted effect of over 45% in size; further: potency means the concentration at half of the fitted maximal effect).
Assay [17] can be described thus: qHTS assay to identify small molecule agonists of the peroxisome proliferator-activated receptor delta (PPARd) signaling pathway - cell viability counter screen (AID 743211). Further: nearly all actives have a fitted effect of over 55% in size. Further: potency means the concentration at half of the fitted maximal effect. Summed up: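 Luminescent ATP viability assay (CellTiter-Glo, 30 min RT) in UAS-bla HEK293H cells carrying the PPAR delta reporter construct, 3000 cells/well, after a 17 h compound treatment at 37 C.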

Assay [18] can be described thus: qHTS assay to identify small molecule antagonists of the androgen receptor (AR) signaling pathway using the MDA cell line - cell viability counter screen (AID 743041; further: nearly all actives have a fitted effect of over 45% in size; further: potency means the concentration at half of the fitted maximal effect). In outline:
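qHTS viability read-out; MDA-kb2 AR-luc; R1881-stimulated; 16 h exposure at 37C, 0% CO2; CellTiter-Fluor, 30 min; fluorescence intensity.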

The target of assay [19] is Progesterone receptor (Homo sapiens) (UniProt P06401). Briefly: qHTS assay to identify small molecule antagonists of the progesterone receptor (PR) signaling pathway (AID 1346795; active means well fitted inhibition curve with a large enough effect in the signal ratio in the repeat runs, not every such curve was filed as active; inconclusive means weak or mixed curves; the % refers to the signal ratio; further: potency means the concentration at half of the fitted maximal effect). In outline:
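Screening used a GripTite HEK293T line with PR-responsive UAS-beta-lactamase. Cells were challenged with compound in the presence of 1 nM R5020 final for 16 hr at 37C; B/G FRET substrate, 2 hr room temperature, fluorescence.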

The target in assay [20] is Peroxisome proliferator-activated receptor delta (Homo sapiens) (UniProt Q03181). Briefly: qHTS assay to identify small molecule antagonists of the peroxisome proliferator-activated receptor delta (PPARd) signaling pathway (AID 743215; active means well fitted inhibition curve with a large enough effect in the signal ratio in the repeat runs, not every such curve was filed as active; inconclusive means weak or mixed curves, or effect the other way; inactive means no such curve, though single readings can be large or run the other way; the % refers to the signal ratio;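 further: cells stimulated with agonist L165041 at 300 nM final during compound exposure; series mostly up to about 62 µM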). Summed up: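 Agonist L165041 (300 nM final) added with compound to PPARd-bla HEK293H UAS-bla reporter cells; 17 h incubation at 37 C. Read-out: LiveBLAzer FRET substrate, 2 h at room temperature, fluorescence intensity.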
Chain of Peroxisome proliferator-activated receptor delta (Homo sapiens) (Q03181 whole entry, looked up): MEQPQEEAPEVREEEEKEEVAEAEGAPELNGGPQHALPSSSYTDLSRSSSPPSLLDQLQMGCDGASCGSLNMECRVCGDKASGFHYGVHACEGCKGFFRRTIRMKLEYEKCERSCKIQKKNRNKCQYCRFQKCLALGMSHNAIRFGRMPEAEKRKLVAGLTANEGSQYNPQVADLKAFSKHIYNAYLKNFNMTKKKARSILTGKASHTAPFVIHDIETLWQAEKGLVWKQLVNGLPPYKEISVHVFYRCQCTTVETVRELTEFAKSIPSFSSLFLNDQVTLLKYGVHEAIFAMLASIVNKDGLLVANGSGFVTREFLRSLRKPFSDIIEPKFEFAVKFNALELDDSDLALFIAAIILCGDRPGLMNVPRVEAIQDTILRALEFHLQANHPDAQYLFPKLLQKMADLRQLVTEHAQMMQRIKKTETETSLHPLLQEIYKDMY

Chain of Glucocorticoid receptor (Homo sapiens) (P04150 whole entry, looked up): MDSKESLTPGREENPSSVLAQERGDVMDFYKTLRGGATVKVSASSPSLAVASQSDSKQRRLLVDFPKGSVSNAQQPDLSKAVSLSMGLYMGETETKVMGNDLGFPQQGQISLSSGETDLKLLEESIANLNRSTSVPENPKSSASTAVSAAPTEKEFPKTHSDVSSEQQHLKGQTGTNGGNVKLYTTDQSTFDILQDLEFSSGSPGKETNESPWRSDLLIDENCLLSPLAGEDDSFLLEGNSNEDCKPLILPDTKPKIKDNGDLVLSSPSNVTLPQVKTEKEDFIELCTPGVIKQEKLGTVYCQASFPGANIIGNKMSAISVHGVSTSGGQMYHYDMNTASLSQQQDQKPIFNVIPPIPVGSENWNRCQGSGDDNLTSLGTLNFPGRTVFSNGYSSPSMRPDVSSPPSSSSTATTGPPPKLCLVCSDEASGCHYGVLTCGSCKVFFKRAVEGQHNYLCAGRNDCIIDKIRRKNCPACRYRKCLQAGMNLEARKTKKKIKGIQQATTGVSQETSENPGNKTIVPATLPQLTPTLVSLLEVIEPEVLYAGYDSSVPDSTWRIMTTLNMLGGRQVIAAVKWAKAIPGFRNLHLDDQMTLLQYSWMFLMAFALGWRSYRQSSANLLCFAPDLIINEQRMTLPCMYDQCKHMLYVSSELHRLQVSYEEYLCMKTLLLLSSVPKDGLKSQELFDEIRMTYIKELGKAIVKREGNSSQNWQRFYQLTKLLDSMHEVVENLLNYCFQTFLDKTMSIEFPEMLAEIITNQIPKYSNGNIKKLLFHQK
Chain of Estrogen receptor beta (Homo sapiens) (Q92731 whole entry, looked up): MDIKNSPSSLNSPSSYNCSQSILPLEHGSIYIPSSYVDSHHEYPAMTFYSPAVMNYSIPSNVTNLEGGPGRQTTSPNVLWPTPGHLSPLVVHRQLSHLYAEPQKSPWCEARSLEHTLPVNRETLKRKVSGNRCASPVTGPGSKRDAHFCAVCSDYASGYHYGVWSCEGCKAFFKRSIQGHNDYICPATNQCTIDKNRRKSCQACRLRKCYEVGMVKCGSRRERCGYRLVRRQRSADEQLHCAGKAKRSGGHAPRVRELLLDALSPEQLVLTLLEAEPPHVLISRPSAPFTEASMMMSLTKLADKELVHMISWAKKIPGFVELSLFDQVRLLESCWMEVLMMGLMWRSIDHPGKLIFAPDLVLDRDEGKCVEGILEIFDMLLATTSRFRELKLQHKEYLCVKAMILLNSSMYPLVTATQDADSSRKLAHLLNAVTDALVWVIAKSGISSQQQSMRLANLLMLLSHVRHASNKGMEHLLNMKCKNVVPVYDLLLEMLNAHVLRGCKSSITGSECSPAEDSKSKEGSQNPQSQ
Chain of Progesterone receptor (Homo sapiens) (P06401 whole entry, looked up): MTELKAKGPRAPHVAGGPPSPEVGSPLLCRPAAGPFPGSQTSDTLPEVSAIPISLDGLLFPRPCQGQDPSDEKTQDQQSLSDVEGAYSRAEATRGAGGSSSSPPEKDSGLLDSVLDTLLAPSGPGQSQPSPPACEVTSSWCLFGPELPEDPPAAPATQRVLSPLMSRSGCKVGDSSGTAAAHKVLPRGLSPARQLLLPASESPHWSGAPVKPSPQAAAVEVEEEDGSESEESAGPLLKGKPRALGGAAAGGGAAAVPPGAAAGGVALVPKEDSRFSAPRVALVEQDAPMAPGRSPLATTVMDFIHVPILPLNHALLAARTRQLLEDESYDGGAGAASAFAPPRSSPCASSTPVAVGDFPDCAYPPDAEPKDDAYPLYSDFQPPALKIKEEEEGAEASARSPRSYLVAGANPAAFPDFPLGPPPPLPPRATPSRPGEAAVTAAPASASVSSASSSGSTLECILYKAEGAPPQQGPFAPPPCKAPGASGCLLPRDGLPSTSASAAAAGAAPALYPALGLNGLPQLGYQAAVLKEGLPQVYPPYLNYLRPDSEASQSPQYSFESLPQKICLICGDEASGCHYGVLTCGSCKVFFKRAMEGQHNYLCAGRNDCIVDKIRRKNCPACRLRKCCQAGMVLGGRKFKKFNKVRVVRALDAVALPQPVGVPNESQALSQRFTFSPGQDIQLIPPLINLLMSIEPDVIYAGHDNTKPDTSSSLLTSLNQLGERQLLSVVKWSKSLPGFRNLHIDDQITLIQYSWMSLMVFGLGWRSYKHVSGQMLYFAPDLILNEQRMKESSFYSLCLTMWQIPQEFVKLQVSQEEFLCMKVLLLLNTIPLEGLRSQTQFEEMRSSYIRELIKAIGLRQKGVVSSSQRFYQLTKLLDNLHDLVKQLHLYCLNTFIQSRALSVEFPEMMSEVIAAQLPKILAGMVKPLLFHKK

Turning to `Nc1ccc(Cl)cc1[N+](=O)[O-]`, the Potency result in assay [1] is “inactive”.

As to `ClC1=C(Cl)C(Cl)(Cl)C(Cl)=C1Cl`, the Potency in assay [1] was 52.9 µM (active).

For `CC(c1ccccc1)(c1ccc(O)cc1)c1ccc(O)cc1`, the Potency in assay [2] is 48.6 µM (active).

With `COc1ccc(C(c2ccc(OC)cc2)C(Cl)(Cl)Cl)cc1`, the Potency result in assay [3], in assay [4], in [9] and in assay [10] was “inactive” each time. The molecule was called inactive in assay [5]. Besides, the Potency was 34.5 µM (active) in [6], 36.2 µM (active) in [7], 19.4 µM [inconclusive] (active) in assay [8] and 48.3 µM (active) in assay [2].

Turning to `O=C(Nc1ccccc1-c1ccc(Cl)cc1)c1cccnc1Cl`, the Potency entry in assay [3], in assay [4], in assay [11], in [8], in assay [9] and in assay [13] was “inactive” each time. In addition, the Potency result in assay [10] and in assay [2] was “inactive” in each case. Further, in assay [5], the outcome was inactive. Also, the Potency in assay [12] is 57.8 µM (active).

With `ClC(Cl)=C(c1ccc(Cl)cc1)c1ccccc1Cl`, the figures for the Potency in assay [14] and in assay [15] were 9.69 µM (active) and 6.86 µM (active), respectively.

Regarding `Cc1nnc2n1-c1sc(CCc3ccc(CC(C)C)cc3)cc1C(c1ccccc1Cl)=NC2C` (stereo not given), the outcome in [5] was inactive. Further, the Potency result in assay [11], in assay [16], in [8], in [13] and in [10] was “inactive” in each case. The Potency in [12] was 11.9 µM (active); in assay [7], 15 µM (active); in assay [17] it was 29.8 µM (active); in assay [2], 29.8 µM (active).

Regarding `COc1cc(OC)c(OC)cc1C=O`, the Potency entry in assay [3], in [4], in assay [11], in assay [18], in [8] and in [9] was “inactive” throughout. Besides, the Potency entry in assay [2] and in assay [15] was “inactive” each time. In assay [5], the outcome was inactive. The Potency in [13] was 59.3 µM (active).

As for `CNC(=O)Oc1cc(C)c(SC)c(C)c1`, the Potency in assay [19] was 27.3 µM (active).

`CCC(C)=O`: in [6], the Potency result is “inactive”.

With `CCCCC(CC)COC(=O)CCCCC(=O)OCC(CC)CCCC` (stereo not given), the Potency entry in [20] was “inactive”.

Consider `CO/C=C(/C(=O)OC)c1ccccc1Oc1cc(Oc2ccccc2C#N)ncn1`, for which the Potency entry in assay [3], in [11], in [8] and in [1] was “inactive” in each case. Moreover, the Potency in assay [4] was 7.31 µM (active); in assay [12] it was 0.0731 µM (active); in assay [16], 18.5 µM (active); in assay [18], 21.7 µM (active); in assay [7], 33.6 µM (active); in assay [13] it was 58.1 µM (active). Besides, the Potency in assay [10] was 37.6 µM (active); in assay [2] it was 0.581 µM (active); in assay [14], 5.81 µM (active).

Regarding `N#Cc1cc([N+](=O)[O-])ccc1N`, the Potency result in assay [15] is “inactive”.

For `O=S(=O)(C(Cl)(Cl)Cl)C(Cl)(Cl)Cl`, the Potency in [14] was 17.2 µM (active). The Potency result in assay [19] is “inactive”.

Turning to `Cc1cc(C)c(C(=O)P(=O)(c2ccccc2)c2ccccc2)c(C)c1`, the Potency was 61.1 µM (active) in assay [2] and 54.5 µM (active) in assay [14].

On to `O=C1C(I)=CC(=C(c2cc(I)c(O)c(I)c2)c2ccccc2C(=O)O)C=C1I`, for which the Potency result in [3], in [12], in assay [16], in assay [18], in assay [8] and in [9] was “inactive” throughout. Besides, the Potency entry in [13], in assay [10], in assay [1] and in [20] was “inactive” in each case. The Potency is 16.9 µM (active) and 8.49 µM (active) in assay [6]; 29.8 µM (active) in assay [19].

In the case of `C=CC(=O)OCCCC`, the Potency entry in assay [20] is “inactive”.

As for `O=[N+]([O-])c1c(Cl)c(Cl)cc(Cl)c1Cl`, the Potency entry in assay [3], in assay [4], in assay [11], in [16], in [13] and in assay [1] was “inactive” each time. Besides, the Potency result in assay [17] and in assay [19] was “inactive” throughout. In addition, the molecule was classed as inactive in assay [5].

For `OCC(c1ccc(Cl)cc1)c1ccc(Cl)cc1`, the Potency result in [4], in [11], in assay [8], in [9], in assay [10] and in assay [17] was “inactive” throughout. For the same molecule, the molecule was called inactive in assay [5]. For the same molecule, the Potency was 13.7 µM (active) in assay [12], 43.6 µM (active) in assay [16] and 61.1 µM (active) in [7].

As for `O=C(c1ccccc1)C(Cl)Cl`, the values for the Potency in [2] and in assay [14] were 27.3 µM (active) and 4.33 µM (active), respectively.

`Nc1ccc([N+](=O)[O-])cc1`: the Potency is 54.5 µM (active) in assay [4]; 54.9 µM (active) in assay [16]; 30.6 µM (active) in [18]; 40.9 µM (active) in [10]; 8.63 µM (active) in assay [14]. For the same molecule, the Potency entry in assay [2] was “inactive”.

These data come from PubChem BioAssay (Tox21).
